Ba/F3 V617F tox – reduced viability of JAK2V617F-dependent Ba/F3 cells, primary screen, JAK2V617F inhibitor project, cell-based, Ba/F3 EpoR-JAK2V617F, luminescence | ATP luminescence | hit rate 1.1% among 220,000 | inhibition, % at 5.6 µM | AID 1446, 2008;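 active means inhibition above the campaign mean plus 3 SD over all tested compounds, cut at about 24% in these data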;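 further: cytokine-independent growth of Ba/F3 cells driven by EpoR plus mutant JAK2; 0% = DMSO-treated cells and 100% = JAK inhibitor I control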
APP transl inh – inhibitors of APP translation via 5'UTR reporter, primary screen, APP 5'UTR luciferase, SH-SY5Y cells; SH-SY5Y APP 5'UTR-luciferase reporter, luminescence; inhibition, % at 2 µM; hit rate 0.82% among 190,000; AID 1285, 2008;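 active means inhibition above a set limit, derived from the sample mean plus 3 SD, cut at about 45% in these data; inconclusive means one replicate passes the limit while the other fails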
KLF5 inhibitor – KLF5 expression inhibitors, primary screen, DLD-1 cells, luminescence. DLD-1 KLF5 promoter-luciferase reporter. inhibition, % at 5 µM. hit rate 0.23% among 290,000. AID 1700, 2009;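 active means inhibition above a per-plate limit of that plate's mean compound inhibition plus 3 SD, cut at about 60% in these data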;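 further: 0% = DMSO wells and 100% = LY294002 at 200 µM; higher means less KLF5 promoter-driven luciferase light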
IEC-6 tox – cytotoxicity in IEC-6 intestinal epithelial cells, primary screen, cytotoxicity control for KLF5 inhibitor project, cell-based, luminescence | IEC-6 cytotoxicity, luminescence viability | inhibition, % at 5 µM | hit rate 0.78% among 290,000;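 further: 0% = plate median of test compound wells and 100% = cytotoxic reference compound wells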
aSyn 5UTR inh – MLPCN primary screen, SNCA 5' untranslated region; hit rate 0.82% among 300,000; inhibition, % (tested at 7.5 µM); alpha-synuclein 5'UTR reporter, inhibitor activity; in the data active means inhibition above about 60%; inconclusive means no clear call, values can overlap the other calls;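 further: H4 neuroglioblastoma cells stably carrying SNCA 5'UTR luciferase fusion; 0% = DMSO wells and 100% = positive control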
BaF3 tox – parental Ba/F3 cell viability inhibition, counter-screen for JAK2V617F inhibitor project, murine pro-B, CellTiter-Glo luminescence; CellTiter-Glo ATP luminescence; inhibition, % at 5.6 µM; hit rate 1.1% among 220,000;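 active means inhibition above a per-campaign cutoff, the mean inhibition of all tested compounds plus 3 SD, cut at about 27% in these data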;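 further: 0% = DMSO wells and 100% = JAK Inhibitor I control wells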
IEC-6 cytotox cf – cytotoxic compounds in IEC-6 epithelial cells, confirmation, cytotoxicity control, cell-based, luminescence; shares compounds with IEC-6 tox; IEC-6 rat intestinal epithelial viability; inhibition, % at 5 µM; hit rate 63% among 1,900; AID 1907, 2009;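 further: 0% = vehicle and 100% = reference cytotoxic drug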
Active calls of the source: *; ? = inconclusive; · = no result given. Sampled rows, rich in hits. Any-hit rate of the full collection: about 2.2%. Unless noted, no stated cut-off is given here; in the data, active means inhibition above about 22%; inactive means the rest.

SMILES	Ba/F3 V617F tox	APP transl inh	KLF5 inhibitor	IEC-6 tox	aSyn 5UTR inh	BaF3 tox	IEC-6 cytotox cf
COc1ccc(-c2oc3cccnc3c2C#CCO)cc1	·	·	-17	29*	11	·	16
Cc1cc2nc(/C=C/c3cccnc3)[nH]c2cc1C	·	·	6	88*	92*	·	59*
Cc1cccc(NC(=O)c2cccc(S(=O)(=O)N3CCc4ccccc4C3)c2)n1	·	·	·	·	16	·	·
Cc1ccc2oc(C(=O)NCc3ccc4c(c3)OCO4)c(C)c2c1	1	-17	-2	48*	32	3	-4
CCNC(=O)N1c2ccc(OCC)cc2C(C)=CC1(C)C	0	2	4	1	-19	3	·
COc1cc(/C=N/Nc2nc(C)nc3c2cnn3-c2ccccc2)ccc1O	46*	50*	11	32*	-14	51*	9
COc1ccc(C2C(=O)c3ccccc3C2=O)c(OC)c1	-2	-10	-22	1	-265	-1	·
COCc1cc(=O)[nH]c(Nc2nc3ccc(C)cc3o2)n1	1	15	-58	26*	16	7	36*
O=C(Cc1ccccc1)NCC(=O)N1CCN(c2ccccc2F)CC1	·	·	-21	-5	2	·	·
COc1cc(C2C(C#N)=C(N)N(N(C)C)C3=C2C(=O)CC(C)(C)C3)ccc1O (stereo not given)	·	·	-4	-2	-6	·	·
CC(C)c1nnc(N2C(=O)C(O)=C(C(=O)c3cccs3)C2c2ccccc2)s1 (stereo not given)	0	-20	-125	2	-54	7	·
C/C(=N/Nc1ccc([N+](=O)[O-])cc1)c1c[nH]c2ccccc12	·	·	-20	24*	-171	·	22*
O=C(O)C1CCN(c2ccc(Cl)nn2)CC1	-1	-20	-22	-2	14	2	·
CCCCc1nc2cc(C(=O)N3CCC(OCCOC)CC3)ccc2o1	·	·	-75	-2	22	·	·
CCOc1ccc(N=Cc2c(C)[nH]n(-c3nc4ccccc4[nH]3)c2=O)cc1	28*	5	-23	30*	39	34*	53*
Cc1cccc(C)c1OCC(O)CNC(C)c1ccccc1 (stereo not given)	·	·	16	39*	54	·	18
COc1ccc(C(=O)Nc2c(N)nc(SCC(=O)c3ccccc3)[nH]c2=O)cc1	·	·	14	6	8	·	·
Cc1cc(OCC(=O)NCCCN2CCOCC2)c2c(C)cc(=O)oc2c1	·	·	-14	-8	-6	·	·
NNC(=O)c1cc2ccccc2[nH]1	3	90*	34	32*	55	3	-5
O/N=C1/C2C3C(Br)C4C5CC(C1C53)C24 (stereo not given)	2	2	-26	3	25	1	·
COC1=C(Nc2ccc(O)cc2)C(=O)c2ccccc2C1=O	-2	-3	-8	-2	-110	9	·
Cc1nn2c(NCc3ccccn3)cc(C(C)C)nc2c1-c1ccccc1	-1	·	7	-9	32	-2	·
COc1ccccc1C1CC(=O)Nc2cc3c(cc21)OCCO3 (stereo not given)	73*	95*	64*	75*	47	72*	60*
CC1Cc2cc(/C(O)=C3/C(=O)C(=O)N(CCCn4ccnc4)C3c3ccc(F)cc3)ccc2O1 (stereo not given)	·	·	-4	8	-31	·	·
CC(C)CC(=O)Nc1ccc(C(=O)CN2C(=O)NC3(CCOc4ccccc43)C2=O)cc1 (stereo not given)	·	·	·	·	15	·	·
SMILES	Ba/F3 V617F tox	APP transl inh	KLF5 inhibitor	IEC-6 tox	aSyn 5UTR inh	BaF3 tox	IEC-6 cytotox cf
O=[N+]([O-])c1ccc2nnn(O)c2c1	2	14	-16	-1	1	2	·
Cc1cc(N2CCN(C)CC2)nc2ccc(NC(=S)N3CCCCC3)cc12	1	-18	-24	-2	-85	5	·
COc1ccc(OC)c(-c2csc(NC(=O)c3ccc(F)cc3)n2)c1	·	·	19	34*	-202	·	16
COc1ccc(CCN2C(=O)c3ccccc3NC2c2cc(Cl)c(O)c(OC)c2)cc1 (stereo not given)	·	·	39	54*	-16	·	-5
Cc1ccc2nc(SCc3nnc(-c4ccccc4Br)o3)[nH]c2c1	-4	-16	-7	22*	29	4	15
COc1ccc(NC(C)=O)c(C)c1	0	-4	-1	-6	8	8	·
Cc1cc(C(=O)OCC(=O)NCc2ccco2)c(C)n1-c1ccc(F)cc1	-1	75*	-4	45*	80*	4	57*
Oc1ccccc1-c1csc(-c2ccccc2)n1	-1	-116	-13	8	-122	3	·
COc1ccc(C2C(C#N)=C(C)NC3=C2C(=O)c2ccccc23)cc1 (stereo not given)	-3	5	15	-4	8	1	·
CCCN(CC(=O)Nc1ccc(F)c(F)c1F)CC(=O)Nc1c(Cl)cccc1Cl	0	-3	-3	59*	15	5	38*
COc1cccc(-n2c(-c3cccc(S(=O)(=O)N(C)C)c3)n[nH]c2=S)c1	1	-8	-11	3	24	5	·
CCCCNc1ncnc2c1cnn2-c1ccc(Cl)cc1	4	34	-113	19	-137	9	·
COc1ccc(-c2nc(CS(=O)CC(=O)NCCN3CCCCC3C)c(C)o2)cc1OC (stereo not given)	·	·	8	8	-13	·	·
CCOC(=O)c1ccc(-c2c(-c3cc(OC)c(OC)c(OC)c3)noc2C)cc1F	·	·	59	76*	?	·	57*
COc1ccc(C(NC(C)=O)c2cc(Cl)c3cccnc3c2O)cc1 (stereo not given)	·	·	75*	54*	76*	·	56*
CC1CC(OCC(O)C[N+]2(C)CCOCC2)CC(C)(C)C1 (stereo not given)	4	22	-14	3	10	4	·
O=C(Nc1cc(Cl)ccc1-n1cncn1)c1ccc([N+](=O)[O-])s1	·	·	-17	20	-10	·	·
COc1ccc(CCNC(=O)c2cc3c(=O)n4cccc(C)c4nc3n(Cc3ccco3)c2=N)cc1OC	·	·	-3	36*	2	·	1
COc1ccc(OCC(=O)Nc2ccccc2N2CCN(C)CC2)cc1	·	·	17	2	-13	·	·
CCOC(=O)c1[nH]c(C)c(C(=O)c2ccc(C)cc2)c1C	78*	95*	16	82*	37	77*	62*
Cc1ccc(S(=O)(=O)Nc2cccc(N(C)S(C)(=O)=O)c2)cc1[N+](=O)[O-]	97*	2	-21	23*	0	95*	-9
CC(C)(C)c1ccc(C2CC2C(=O)N/N=C\c2ccc[nH]2)cc1 (stereo not given)	100*	80*	-39	58*	44	75*	89*
Cc1cc(NC(=O)CCC(=O)N(c2cccc(F)c2)C(C(=O)NC2CCCC2)c2ccccc2)no1 (stereo not given)	·	·	-13	-2	26	·	·
O=[N+]([O-])c1ccccc1S(=O)(=O)N1CCN(C2CCN(Cc3ccccc3)CC2)CC1	·	·	-36	-5	-12	·	·
Cc1cc(SCc2ccc(Cl)c(Cl)c2)nc(=O)[nH]1	·	·	-31	3	-32	·	·
C=CCn1c(O)c(N=NC(=S)Nc2ccccc2F)c2cc(S(=O)(=O)N3CCOCC3)ccc21	11	24	44	30*	78*	18	17

High-throughput results from PubChem BioAssay.
